Sampled rows, rich in hits. Any-hit rate of the full collection: about 3.7%.
MazEF act – increases E. coli MazEF RNase cleavage of RNA; P0AE70; FAM/BHQ RNA-DNA oligo cleavage fluorescence, 5 h; activation, % at 20 µM; 0.32% of 350,000 active; AID 504720; in the data active means activation above about 50%
Anthrax LF prot – inhibitors of Bacillus anthracis lethal factor protease | P15917 | multiplex microsphere protease cleavage assay, LF | 0.12% of 360,000 active | inhibition, % at 10 µM; further: plate controls were buffer without enzyme for full effect and enzyme alone for no effect
Bead autofluor – flagged as autofluorescent in microsphere protease counterscreen; compound autofluorescence counterscreen, microsphere flow cytometry; hits give high values; fluorescence intensity (concentration not given with the values); 3.1% of 360,000 active; in the data active means fluorescence intensity above about 16000; inconclusive means no clear call, values can overlap the other calls
BoNT-F LC inh – BoNT F light chain protease inhibition; inhibition, % at 10 µM; AID 588497; Multiplex microsphere protease cleavage assay, flow cytometry; 0.22% of 360,000 active; in the data active means inhibition above about 35%, passing the limit was not always enough; inconclusive means no clear call, values can overlap the other calls; further: plate controls were buffer without enzyme for full effect and enzyme alone for no effect
BoNT-A LC inh2 – BoNT A light chain protease inhibition; AID 588499; 0.17% of 360,000 active; multiplex microsphere protease substrate cleavage, flow cytometry; inhibition, % at 10 µM; further: plate controls were buffer without enzyme for full effect and enzyme alone for no effect
* = called active by the depositor; ? = inconclusive; · = not tested or not shown; + = active, no number. Unless noted, no stated cut-off is given here; in the data, active means inhibition above about 30%; inconclusive means no clear call, values can overlap the other calls; inactive means below that.

SMILES	MazEF act	Anthrax LF prot	Bead autofluor	BoNT-F LC inh	BoNT-A LC inh2
CC(C)C(=O)c1cc2c(cc1NC(=O)c1ccccc1)OCCO2	-4	-2	23685*	-3	?
O=C(O)c1cccc(CN2C(=O)c3ccccc3C2=O)c1	-11	6	3183	3	-2
Cc1cc(C)n(-c2nnc(NC(C)(C)C)nn2)n1	-5	-2	2650	-1	1
CCOC(=O)N1CCN(c2ncnc3c2oc2nc(C(C)C)c4c(c23)CCC4)CC1	55*	-5	20792*	4	4
CCCc1ccc(Oc2cc(N3CCOCC3)nc(-c3ccccc3)n2)cc1	-5	-2	23308*	-1	1
CC(=O)c1sc(NC(=O)C=C(C)C)nc1C	12	-5	17371*	-3	-2
O=c1[nH]c(Nc2ccc(F)cc2)cc2ccccc12	13	-2	23479*	-2	?
CCC(C(=O)NC1CCCC1)N(Cc1ccco1)C(=O)Cn1nnc(-c2ccc(C)cc2)n1 (stereo not drawn)	-9	-3	19503*	-2	0
Cc1ccc(-n2c(SCC(=O)NC3CCS(=O)(=O)C3)nc3ccccc3c2=O)c(C)c1 (stereo not drawn)	-7	-1	3753	2	0
O=C(CN1C(=O)CCSc2ccccc21)Nc1ccc2c(c1)OCCO2	-1	-7	16584*	-7	-1
CC(C)OC(=O)CSc1nnc2n1C(C)(C)Cc1ccccc1-2	8	-3	16487*	-1	0
Cn1cc(CNC(=O)C23CC4CC(CC(C4)C2)C3)cn1	-4	8	3911	36*	3
COc1cc(OC)nc(Nc2nc(C(N)Cc3ccc(F)cc3)cs2)n1 (stereo not drawn)	·	-6	3729	-15	0
Cc1ccc(S(=O)(=O)N2CCC(C(=O)Nc3ccc(N4CCOCC4)cc3)CC2)cc1C	17	3	5464	-1	1
O=C(CNC(=O)c1ccco1)Nc1ccc(S(=O)(=O)N2CCCC2)cc1	-3	1	21490*	-9	-6
C[C@@H]1CN([C@@H](C)CO)C(=O)c2cc(C#CCN(C)C)cnc2O[C@H]1CN(C)Cc1ccc2c(c1)OCO2	5	-2	4245	-11	0
N#CCCN(CCC#N)C(=O)COc1ccc(Cl)cc1Cl	4	-7	18547*	1	3
COc1ccc2nc(NC(=S)N(C)C)sc2c1	-2	-1	23623*	-4	-3
CCCCCCN1CCN(C2CN(Cc3cn(Cc4cccc(C(F)(F)F)c4)nn3)S(=O)(=O)C2)CC1 (stereo not drawn)	·	2	5953	4	1
COCCNC(=O)CSc1nc2cc(OC)c(OC)cc2c(=O)n1Cc1ccco1	11	-2	16515*	18	?
COc1cccc(/C=C/C(=O)OCC(=O)NC2CC2)c1OC	3	-7	3547	8	0
Fc1ccc(C[n+]2csc3ccccc32)cc1	8	-2	22598*	-2	?
Oc1ccc2ccccc2c1-c1sc(Nc2ccccc2)n[n+]1-c1ccc(F)cc1	+	-1	4550	-4	1
CC(O)(c1cccnc1)c1nc(-c2ccc3ccccc3c2)cs1 (stereo not drawn)	·	-2	4017	2	0
O=C1c2[nH]nc(-c3ccccc3O)c2C(c2cccc(Cl)c2)N1CC1CCCO1 (stereo not drawn)	1	1	22113*	3	2
SMILES	MazEF act	Anthrax LF prot	Bead autofluor	BoNT-F LC inh	BoNT-A LC inh2
CCn1nnc2cc(C(=O)NCC(c3ccccc3OC)N(C)C)ccc21 (stereo not drawn)	0	-7	3801	-18	2
CC(=O)OC1(C(F)(F)F)Oc2ccccc2NC1=O (stereo not drawn)	-17	2	18158*	7	?
Cc1cccc(Nc2nc(C)cc(C)c2C#N)c1	6	-7	4028	?	-1
CC(C)C1Cc2c(sc(NC(=S)NC(=O)c3ccccc3)c2C#N)CO1 (stereo not drawn)	-5	3	2558	-9	-1
COc1ccc(Cn2c(SCc3cc(C)ccc3C)nc3cc(OC)c(OC)cc3c2=N)cc1	-49	-10	9830	-10	0
O=C(NCCc1ccncc1)Nc1ccc(Cl)c(Cl)c1	4	-6	4445	2	-1
CCCCOc1ccc(C(=O)NCC(=O)N2CCN(C/C=C/c3ccccc3)CC2)cc1	-6	2	3780	-4	0
